This is an account of results in PubChem BioAssay.

Active and inactive are the calls of the source.

A short description of experiment [1]: E. coli DRC41 culture turbidity changes, primary screen, E. coli filamentation inducer project, strain DRC41, OD650, 48 h (AID 1152).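 Note: E. coli MC1000 strain DRC41 lacking acrAB efflux pump and sulA.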 The note with it: E. coli DRC41 (acrAB sulA), higher = more signal, called active from +8 up or from −8 down.
Experiment [2] in a line: small-molecule binders of probe aLefty1, primary screen, biochemical, small-molecule microarray, 635/667 nm fluorescence (AID 1153).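 Note: score merges spot fluorescence with signal-to-noise ratio from the scanned slide images.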 The note with it: higher = more signal.
Experiment [3] can be described thus: PSAC antagonists in infected red cells, primary screen, cell-based, P. falciparum Indochina, OD700, 1 h (AID 1154). The note with it: P. falciparum Indochina infected RBC osmotic lysis, higher = more signal, called active from +8 up or from −8 down.
The nature of experiment [4]: PSAC antagonists in infected red cells, primary screen, cell-based, P. falciparum Indochina, OD700, 2 h (AID 1155).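 Note: lysis reports solute entry through the parasite surface anion channel PSAC; channel blockers reduce lysis of infected cells.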 The note with it: P. falciparum Indochina infected erythrocytes, osmotic lysis OD700; higher = more signal, called active from +8 up or from −8 down.
Experiment [5] can be described thus: osmotic lysis modulators in infected erythrocytes, primary screen, PSAC antagonist project, cell-based, P. falciparum Indochina, OD700, 3 h (AID 1156). The note with it: higher = more signal, called active from +8 up or from −8 down.
The nature of experiment [6]: PSAC antagonists in infected red cells, primary screen, cell-based, P. falciparum Indochina, OD700, 18 h (AID 1157). As to conditions: P. falciparum Indochina infected erythrocytes, osmotic lysis OD700, 18 h; higher = more signal, called active from +8 up or from −8 down.
Experiment [7] in a line: modulators of S6 phosphorylation in cells, primary screen, cell-based, A549, cytoblot, luminescence, serum-stimulated (AID 1158).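 Note: serum-stimulated A549 lung adenocarcinoma cells; signal is phosphorylated S6 detected by cytoblot immunostaining with HRP secondary.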 The note with it: A549 phospho-S6 cytoblot, 5 h, higher = more signal.
Experiment [8] addresses NADPH oxidase 2 (Homo sapiens) (UniProt P04839). The experiment in a line: NOX2-dependent H2O2 signal modulators, primary screen, NOX inhibitor project, cell-based, HEK293-NOX2, PMA-stimulated, Amplex Red fluorescence (AID 1159). Note: test concentration not given here. As to conditions: 45 min, higher = more signal, called active from +8 up or from −8 down.
Experiment [9] concerns the target NADPH oxidase 4 (Homo sapiens) (UniProt Q9NPH5). Put plainly: NOX4-dependent H2O2 signal modulators, primary screen, NOX inhibitor project, cell-based, HEK293-NOX4, tetracycline-induced, Amplex Red fluorescence (AID 1160). The note with it: 45 min, higher = more signal, called active from +8 up or from −8 down.
The target of experiment [10] is NADPH oxidase 5 (Homo sapiens) (UniProt Q96PH1). Put plainly: NOX5-dependent H2O2 signal modulators, primary screen, NOX inhibitor project, cell-based, HEK293-NOX5, Amplex Red fluorescence (AID 1161). The note with it: HEK293-NOX5, ionomycin, 45 min, higher = more signal.
Experiment [11] in a line: A549 cell viability effects, profiling panel, calcein-AM fluorescence, 48 h, basal (AID 1162). Note: test concentration not given here. As to conditions: higher = more signal.
Experiment [12] in a line: adipocyte viability effects, profiling panel, cell-based, 3T3-L1 adipocytes, calcein-AM fluorescence, 48 h, basal (AID 1163). Note: test concentration not given here. As to conditions: 3T3-L1 adipocytes viability, higher = more signal.
A short description of experiment [13]: HepG2 cell viability effects, profiling panel, calcein-AM fluorescence, 48 h, basal (AID 1164). Note: test concentration not given here. As to conditions: higher = more signal.
The nature of experiment [14]: MM1S cell viability effects, profiling panel, calcein-AM fluorescence, 48 h, basal (AID 1165).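 Note: viability of MM1S multiple myeloma cells under basal unstimulated conditions; test concentration not given here.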 As to conditions: higher = more signal.
Experiment [15] is described as follows: basal RPMI8226 viability, no added stimulus, profiling panel, cell-based, calcein-AM fluorescence, 48 h, PK04 Diversity Set (AID 1166).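 Note: cells grown under basal conditions without added stimulus; test concentration not given here.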 As to conditions: RPMI8226 myeloma viability, higher = more signal.
A short description of experiment [16]: basal HepG2 mitochondrial membrane potential changes, profiling panel, cell-based, JC-1 fluorescence, 24 h, 100 nL compound (AID 1167). Note: test concentration not given here. The note with it: higher = more signal.
The nature of experiment [17]: basal 3T3-L1 adipocyte mitochondrial potential changes, profiling panel, cell-based, JC-1 fluorescence, 3T3-L1 adipocytes, 24 h, 100 nL compound (AID 1168). Note: test concentration not given here. The note with it: JC-1 mitochondrial fluorescence, higher = more signal, called active from +8 up or from −8 down.
The nature of experiment [18]: basal RPMI8226 mitochondrial membrane potential changes, profiling panel, cell-based, JC-1 fluorescence, 24 h, 100 nL compound (AID 1169). Note: test concentration not given here. As to conditions: RPMI8226 myeloma, JC-1 mitochondrial potential fluorescence, higher = more signal.
Experiment [19] can be described thus: basal MM1S mitochondrial membrane potential changes, profiling panel, cell-based, JC-1 fluorescence, 24 h, 100 nL compound (AID 1170). Note: test concentration not given here. As to conditions: higher = more signal.
Experiment [20] is described as follows: A549 lung cancer cell viability effects, profiling panel, resazurin fluorescence, 24 h, PK04 Diversity Set (AID 1171). Note: test concentration not given here. The note with it: higher = more signal, called active from +8 up or from −8 down. A general note: The colour change of resazurin is a common sign of viable cells or microbes.

Chain of NADPH oxidase 4 (Homo sapiens) (Q9NPH5 whole entry, looked up): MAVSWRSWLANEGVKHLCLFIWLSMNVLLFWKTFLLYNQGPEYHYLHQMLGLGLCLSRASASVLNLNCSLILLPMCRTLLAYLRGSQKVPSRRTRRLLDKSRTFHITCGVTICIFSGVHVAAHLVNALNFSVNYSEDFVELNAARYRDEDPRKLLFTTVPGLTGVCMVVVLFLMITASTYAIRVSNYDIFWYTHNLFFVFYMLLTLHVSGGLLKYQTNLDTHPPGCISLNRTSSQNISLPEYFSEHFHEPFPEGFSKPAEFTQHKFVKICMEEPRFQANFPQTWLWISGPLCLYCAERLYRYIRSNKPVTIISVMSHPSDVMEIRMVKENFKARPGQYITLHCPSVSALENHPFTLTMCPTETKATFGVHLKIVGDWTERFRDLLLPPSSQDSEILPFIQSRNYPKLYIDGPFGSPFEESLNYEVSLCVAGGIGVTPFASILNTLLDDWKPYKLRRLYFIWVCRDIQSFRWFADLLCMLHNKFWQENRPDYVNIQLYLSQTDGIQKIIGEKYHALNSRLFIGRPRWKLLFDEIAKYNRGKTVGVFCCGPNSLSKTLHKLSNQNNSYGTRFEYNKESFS
Chain of NADPH oxidase 5 (Homo sapiens) (Q96PH1 whole entry, looked up): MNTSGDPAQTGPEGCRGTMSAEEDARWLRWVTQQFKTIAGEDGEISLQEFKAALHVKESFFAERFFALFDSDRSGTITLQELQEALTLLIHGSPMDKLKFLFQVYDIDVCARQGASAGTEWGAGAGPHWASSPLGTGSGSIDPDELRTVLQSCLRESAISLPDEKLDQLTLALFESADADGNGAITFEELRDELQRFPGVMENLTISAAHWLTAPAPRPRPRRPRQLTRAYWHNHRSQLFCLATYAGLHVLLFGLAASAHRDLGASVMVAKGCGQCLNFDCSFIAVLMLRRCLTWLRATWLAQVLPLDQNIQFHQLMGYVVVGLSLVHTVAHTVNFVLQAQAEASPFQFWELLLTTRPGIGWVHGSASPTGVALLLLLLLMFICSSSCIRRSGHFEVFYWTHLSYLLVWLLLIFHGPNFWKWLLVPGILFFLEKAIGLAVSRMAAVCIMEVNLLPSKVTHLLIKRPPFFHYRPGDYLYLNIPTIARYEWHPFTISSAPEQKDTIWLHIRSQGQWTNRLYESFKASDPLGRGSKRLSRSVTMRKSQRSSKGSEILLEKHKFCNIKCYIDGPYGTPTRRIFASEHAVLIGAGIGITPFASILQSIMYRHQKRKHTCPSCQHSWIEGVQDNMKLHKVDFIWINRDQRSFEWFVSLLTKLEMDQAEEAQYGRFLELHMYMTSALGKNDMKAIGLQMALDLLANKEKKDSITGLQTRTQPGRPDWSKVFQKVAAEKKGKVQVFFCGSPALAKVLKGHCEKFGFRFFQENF
Chain of NADPH oxidase 2 (Homo sapiens) (P04839 whole entry, looked up): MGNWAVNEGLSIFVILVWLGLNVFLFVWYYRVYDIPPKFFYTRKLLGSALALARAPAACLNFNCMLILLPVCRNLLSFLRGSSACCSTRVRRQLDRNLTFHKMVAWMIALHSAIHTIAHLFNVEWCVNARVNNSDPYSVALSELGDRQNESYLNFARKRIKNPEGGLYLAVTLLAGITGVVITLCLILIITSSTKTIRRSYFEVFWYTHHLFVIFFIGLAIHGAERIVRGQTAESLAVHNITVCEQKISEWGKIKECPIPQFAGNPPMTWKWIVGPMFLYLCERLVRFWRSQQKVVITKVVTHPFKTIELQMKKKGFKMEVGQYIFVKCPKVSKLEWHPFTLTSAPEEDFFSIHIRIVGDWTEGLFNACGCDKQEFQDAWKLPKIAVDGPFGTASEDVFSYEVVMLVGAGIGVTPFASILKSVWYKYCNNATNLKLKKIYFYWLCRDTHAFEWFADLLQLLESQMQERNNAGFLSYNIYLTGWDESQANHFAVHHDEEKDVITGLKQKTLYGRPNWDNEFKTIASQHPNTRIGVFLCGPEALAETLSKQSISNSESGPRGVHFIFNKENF

Take `O=C1C[C@@](C(=O)NCc2ccccc2)(c2ccc([N+](=O)[O-])cc2)[C@@H](c2ccc(CO)cc2)N1C1CCCCC1`: the z-score in [1] was 1.09 (inactive); in experiment [3], 0.661 (inactive); in experiment [4] it was -0.881 (inactive); in [5], -0.436 (inactive); in experiment [6] it was -0.877 (inactive); in experiment [7], 1.58. The z-score in experiment [8] is -0.522 (inactive); in [9], 0.333 (inactive); in experiment [10], 0.0696; in experiment [11], 0.691; in [12] it was 1.34; in experiment [13], 2.22. For the same molecule, the z-score in experiment [14] is 0.406; in experiment [15], 0.956; in experiment [16], 2.33; in experiment [17], 1.58 (inactive); in experiment [18] it was -0.343; in experiment [19], 0.242. Besides, in experiment [20], the z-score is -0.685 (inactive). Also, the composite z-score in [2] stood at 0.857.

For the molecule `COc1ccc(C#Cc2ccc3c(c2)[C@]2(C(=O)N3)[C@H](C(=O)O)[C@H]3C(=O)O[C@H](c4ccccc4)[C@H](c4ccccc4)N3[C@@H]2c2ccccc2OCCO)cc1`, the z-score is 0.987 (inactive) in experiment [1]; -0.357 (inactive) in experiment [3]; -0.566 (inactive) in experiment [4]; -10.3 (active) in experiment [5]; -2.29 (inactive) in experiment [6]; 1.56 in experiment [7]. In addition, the z-score is 2.09 (inactive) in experiment [8]; -0.415 (inactive) in experiment [9]; -2.32 in experiment [10]; -1.23 in experiment [11]; 1.19 in experiment [12]; -2.52 in experiment [13]. Further, the z-score was -3.32 in experiment [14]; -4.18 in [15]; -3.99 in [16]; 2.1 (inactive) in [17]; -0.823 in [18]; -1.3 in [19]. For the same molecule, in [20], the z-score was -0.435 (inactive). Moreover, the composite z-score in [2] was -0.707.

Consider `C=CC[C@]1(C(=O)NCC(O)CO)COC(c2ccc(OCCCO)cc2)=N1` (stereo not given in full), for which the z-score in experiment [1] is -0.353 (inactive); in experiment [3], 3.8 (inactive); in experiment [4] it was 0.203 (inactive); in [5] it was 0.99 (inactive); in [6] it was 0.545 (inactive); in experiment [7], 0.18. Besides, the z-score in experiment [8] was -0.261 (inactive); in [9], 0.914 (inactive); in experiment [10] it was 0.462; in experiment [11], -0.188; in experiment [12] it was -0.191; in experiment [13], -0.323. In addition, the z-score in experiment [14] is -0.244; in experiment [15], 0.146; in experiment [16], -0.512; in [17] it was -0.604 (inactive); in [18] it was 0.00774; in [19] it was -0.307. Also, in experiment [20], the z-score was -0.106 (inactive). This molecule registered a composite z-score in experiment [2] of 0.174.

For `COC(=O)[C@@]1(Cc2ccc(OC)cc2)[C@H]2c3cc(C(=O)N4CCCC4)n(Cc4c(CO)[nH]cc(C)c4=O)c3C[C@H]2CN1C(=O)c1ccccc1`, the z-score was -0.552 (inactive) in [1]; 0.843 (inactive) in experiment [3]; -0.163 (inactive) in [4]; 0.455 (inactive) in experiment [5]; -1.46 (inactive) in experiment [6]; 2.57 in [7]. Besides, the z-score in experiment [8] was 0.753 (inactive); in experiment [9], 0.386 (inactive); in experiment [10], -4.96; in experiment [11], -0.37; in experiment [12], 0.454; in [13], 0.375. Further, the z-score in experiment [14] is -0.206; in experiment [15] it was 0.501; in experiment [16] it was 2.94; in experiment [17] it was 0.926 (inactive); in experiment [18], 0.166; in experiment [19] it was -1.19. In experiment [20], the z-score was 0.582 (inactive). For the same molecule, the composite z-score in experiment [2] amounted to 0.213.

Regarding `COc1ccc([Si](C)(C)[C@H]2[C@H](CC(=O)N3Cc4ccccc4C[C@H]3CO)O[C@@]3(C(=O)N(C)c4ccccc43)[C@@H]2C)cc1`, the z-score in experiment [1] was -0.614 (inactive); in [3], 13.2 (active); in experiment [4], 1.16 (inactive); in experiment [5], 2.37 (inactive); in experiment [6], -0.925 (inactive); in experiment [7], 0.867. Further, the z-score was -3.27 (inactive) in experiment [8]; -1.45 (inactive) in [9]; -1.91 in [10]; -0.962 in experiment [11]; 1.43 in experiment [12]; -1.42 in experiment [13]. Moreover, the z-score was -2.67 in [14]; -4.05 in [15]; -0.592 in experiment [16]; -0.0846 (inactive) in [17]; -1.1 in experiment [18]; -0.748 in experiment [19]. The z-score in [20] is -0.299 (inactive). In addition, the composite z-score in [2] stood at 0.384.
